Source: PubChem BioAssay (National Center for Advancing Translational Sciences (NCATS))
Most compounds without a hit are left out; they make up all but 7.9% or so of the library.
FMDV antiviral: antivirals against foot and mouth disease virus; hit rate 1.2% among 410,000; FMDV antiviral cell-based qHTS; Potency, µM (titrated, usually from 57.9 µM), for inactives: top-dose activity change, negative = inhibition, actives largely listed as inhibitors; calls by dose curve; tested in HEK293T cells; also: read-out not given here; potency is read from the fitted curve at half-maximal effect; nearly all actives have a fitted effect of over 45% in size
Marburg entry inh: Marburg virus entry inhibition | Marburg virus pseudotyped entry inhibition, cell reporter | hit rate 1.8% among 300,000 | AID 540276 | Potency, µM (doses to about 37.8 µM), inactives show at the top dose activity change, negative = inhibition, hits mostly inhibitors; calls by dose curve; tested in HEK293 cells; also: potency is read from the fitted curve at half-maximal effect
HCV inhibitor: blocks hepatitis C virus; Huh7.5.1 HCVcc-Cre infection, luciferase reporter, 44 h; Potency, µM (highest dose often 41.8 µM), for inactives: at the top dose activity change, negative = inhibition, actives largely listed as inhibitors; hit rate 3.4% among 340,000; active = well fitted inhibition curve with a large enough effect; inconclusive = small, poorly fitted or top-dose-only effect, or another doubt; inactive = no such curve, though single readings can be large or run the other way; also: potency is read from the fitted curve at half-maximal effect
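Reporter virus HCVcc-Cre (~0.5 moi) infects cells exposed to compound; seeding density 1,000 cells/well with 4 h settling beforehand. Luminescence, 15 sec read, taken 44 h post-infection following a 15 min RT substrate incubation.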
Lassa entry inh: inhibitors of Lassa virus binding or cell entry; Lassa virus pseudotype entry inhibition, cell reporter; Potency, µM (doses to about 37.9 µM), without a hit: at the highest dose activity change, negative = inhibition, usual class: inhibitors; hit rate 1.2% among 300,000; AID 540256; calls by dose curve; tested in HEK293 cells; also: potency is read from the fitted curve at half-maximal effect; nearly all actives have a fitted effect of over 50% in size
HCMV inh: blocks human cytomegalovirus replication. HFF cells, HCMV-luciferase reporter, 72 h; hits give low values. activity change, negative = inhibition, % at 57.5 µM. hit rate 4.5% among 410,000; in the data active = activity change below about -60%; inconclusive = no clear call, values can overlap the other calls; inactive = above about -39%
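Luciferase read-out from HCMV-luciferase-infected HFFs (MOI 1 PFU/cell) 72 h post infection at 37C; compounds added after 16 h cell attachment; activity normalized between buffer-only basal and Salinomycin (10uM) inhibitor controls.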
Numbers without * were called inactive; ? = inconclusive; . = not tested or not shown; ! = not confirmed by another sample; [ ] = dose if it differs, or a comment. % is scaled to controls: 0 for no effect and ±100 for the full control effect.

SMILES	FMDV antiviral	Marburg entry inh	HCV inhibitor	Lassa entry inh	HCMV inh
CCOC(=O)c1ccc(-n2c(-c3ccc(C)cc3)c(C)n3c4c(=O)n(C)c(=O)n(C)c4nc23)cc1	-25%	1%[46.1 µM]	.	2%[46.1 µM]	-3
Cc1[nH]c2ccccc2c1/C=C/c1nc2ccccc2c(=O)n1CCO	-7%	?	?	11µM*	4
CCOC(=O)Cn1c(=O)oc2cc(S(=O)(=O)N3CCN(c4cc(C)ccc4C)CC3)ccc21	-17%	-11%[46.1 µM]	.	?	-6
COc1ccc(NC(=O)C2CCN(c3nc(C)nc4c3CCC4)CC2)cc1	?	?	3.5µM*	?	-70*
CCOc1ccc(-n2c(SCC(=O)N3CCOCC3)nc3c([nH]c4ccccc43)c2=O)cc1	-14%	.	.	17%[46.1 µM]	24
COc1ccc(N(C(=O)Cn2nnc3ccccc32)C2(C(=O)NC3CCCC3)CCCCC2)cc1	.	?	5.6µM*	-8%	?
CC[n+]1c(/C=C/C=C2/N(C)c3ccccc3C2(C)C)sc2ccccc21	.	0.92µM*	.	1.3µM*	.
COc1cc2c(cc1NC(=O)COCC(=O)O)oc1ccccc12	-5%	2%[46.1 µM]	2%	24%[46.1 µM]	?
CC(C)(C)C(=O)/C(=C/c1ccncc1)n1cncn1	11µM*	4.1µM*	2.2µM*	10µM*	-100*
C=C(C)COc1ccc(-c2ncncc2-c2ccccc2OC)c(O)c1	?	?	?	-19%[46.1 µM]	-69*
COC(=O)C1=C(C)N(Cc2ccccc2)C(=S)NC1CCc1ccccc1 (stereo not given)	.	38%[14.2 µM]	.	.	.
CCOC(=O)c1c(NC(=O)c2cc3nc(-c4ccccc4)cc(C(F)(F)F)n3n2)sc2c1CCC(C)C2 (stereo not given)	3%	.	.	1%[46.1 µM]	6
COc1ccc(C2c3c(-c4ccccc4)n[nH]c3C(=O)N2c2ccc(C(=O)O)cc2)cc1 (stereo not given)	-19%	.	15%	.	-12
O=c1cc(O)c2sc(Nc3ccc(F)cc3)nc2[nH]1	-4%	-8%	34%	?	-92*
Cc1ccccc1NC(=O)CSc1c(C(C)C)cnc2c1c(=O)n(C)c(=O)n2C	-2%	.	.	-1%[46.1 µM]	-8
CCOC(=O)C1(CC2CC2)CCN(Cc2cnc(-c3ccc(OC)cc3)nc2)CC1	?	?	?	-25%	-62*
Cc1ccc(C)c(NC(=O)CN(Cc2ccccc2)S(=O)(=O)c2ccc3nc(C)sc3c2)c1	-17%	.	.	-2%[46.1 µM]	-20
Cn1ccnc1Sc1cc(NCCCO)c([N+](=O)[O-])c2nonc12	25µM*	?	10µM*	?	143
O=C1C=C(c2c(O)ccc3ccccc23)c2ccccc2C1=O	22µM*	?	?	6.3µM*	-97*
Cc1ccc(C(=O)NNC(=O)CCC(=O)Nc2cc(C)on2)cc1	-12%	1%	29%	7%	-21
Fc1ccc(CSc2ncnc3ccccc23)cc1	3%	?	3%	-20%	-68*
CCCCCn1c(=O)[nH]c2cc(C(=O)N3CCN(c4ccc(OC)cc4)CC3)ccc2c1=O	-23%	?	.	11%[46.1 µM]	-20
O=C(Nc1nc(-c2ccccn2)cs1)c1ccc([N+](=O)[O-])o1	2%	?	8.9µM*	?	45
CCc1cc(C(=O)OC)c(NC(=O)CC2SC(=NC)N(C)C2=O)s1 (stereo not given)	5%	-10%[46.1 µM]	16µM*	13%[46.1 µM]	10
CCN(CC)c1ccc(/C=N/Nc2nc3ccccc3[nH]2)c(O)c1	-26%	4µM*	5.6µM*	6.3µM*	-98*
SMILES	FMDV antiviral	Marburg entry inh	HCV inhibitor	Lassa entry inh	HCMV inh
Cc1ccc(NC(=O)CSc2nc(C)c(Cc3ccccc3)c(=O)[nH]2)cc1	-18%	1%[46.1 µM]	7%	5%	-64*!
O=c1c(-c2ccc(F)c(F)c2)nc2cncnc2n1Cc1ccc(F)cc1	-24%	.	.	.	.
O=C(OCc1cccc(F)c1)c1ccc2c(c1)-c1ccccc1C2=O	30%	-1%	-21%	?	0
COc1ccc(OC)c(NC(=O)c2cc(S(=O)(=O)NCc3ccco3)ccc2F)c1	24%	?	25µM*	-16%	-23
CC(=O)Nc1cccc(-c2csc(C(C)(O)c3cccc(F)c3)n2)c1 (stereo not given)	?	.	.	.	0
COc1ccc(NC(=O)c2ccc(NC(=O)CCS(=O)(=O)c3cccs3)cc2)cc1OC	0%	-12%[46.1 µM]	.	2%[46.1 µM]	15
CNc1snc(C)c1C(=O)OCC(=O)c1ccc(Cl)cc1	?	.	?	.	0
CS(=O)(=O)N(CC(=O)N1CCCCCC1)c1cc(Cl)ccc1Cl	0%	.	3%	.	52
O=C(Nc1cc(Cl)cc2c1-c1ccc(Cl)cc1C2O)C(Cl)Cl (stereo not given)	-23%	?	11µM*	13µM*	-15
c1ccc2[nH]c(CCCCCc3nc4ccccc4[nH]3)nc2c1	-7%	.	.	.	-21
O=C(CCS(=O)(=O)c1ccccc1)N(CCCN1CCOCC1)c1nc2c(F)cccc2s1	40µM*	?	?	?	?
Cc1cccc(N(CC(=O)NCCSc2nc3ccccc3s2)S(=O)(=O)c2ccccc2)c1	.	-7%	2%	.	.
Cc1ccc(CN2C3CCCC2CC(NC(=O)c2ccc(F)cc2)C3)cc1 (stereo not given)	-6%	7.1µM*	-9%	-13%	8
COc1cccc(CC(=O)Nc2ccc3nc(Nc4cccc(C(F)(F)F)c4)cc(C)c3c2)c1	?	.	.	-22%[46.1 µM]	-72*
O=C(NCCCN1CCC(Cc2ccccc2)CC1)C1CC(=O)N(C2CCCCCC2)C1 (stereo not given)	-13%	14µM*	4µM*	-12%	-2
CC(C)NC(=S)N/N=C/c1ccc2c(c1)OCCO2	28%	?	25%	2%	-67*
COc1ccc(CCN2C(=O)c3[nH]nc(-c4ccccc4O)c3C2c2ccccc2)cc1OC (stereo not given)	?	?	11µM*	18µM*	?
Cc1cn2c(=O)c(S(=O)(=O)Nc3ccc(OC(F)(F)F)cc3)c(C)nc2s1	?	.	.	21%[46.1 µM]	0
Cc1oc(-c2cccc(Cl)c2)nc1CSc1nncn2c1cc1occc12	-8%	.	.	6%[46.1 µM]	-7
CCCCNc1c(-c2ccc(SC(C)CC)c(OC)c2)nc2ccc(Cl)cn12 (stereo not given)	0%	.	-4%	.	-16
O=C(CC1N=C2c3ccccc3N=C(SCc3ccccc3Cl)N2C1=O)NCc1cccs1 (stereo not given)	-3%	.	.	-8%[46.1 µM]	7
COc1ccc(-n2ccnc2SCC(=O)Nc2ccc(F)cc2F)cc1	-22%	.	.	-22%[46.1 µM]	-91*
CCN(CC(O)Cn1c2ccccc2c2ccccc21)S(=O)(=O)c1ccc(F)cc1 (stereo not given)	28µM*	?	?	-3%	11
O=C(Nc1ccc(S(=O)(=O)NCc2ccco2)cc1)c1cccc(F)c1	38%	-13%	-21%	-1%	23
